# Bioassay records deposited in PubChem BioAssay by Broad Institute.
# RAD52 anneal inh = RAD52 DNA annealing inhibitors, primary screen, biochemical, FRET, single point, set 2 | DNA repair protein RAD52 homolog (Homo sapiens), P43351 | recombinant RAD52 DNA annealing, FRET fluorescence | inhibition, % at 18.7 µM | 360,000 tested, 0.46% active;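 active means every replicate showing at least 50% inhibition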
# NSD2 HMT inh = NSD2 histone methyltransferase inhibitors, primary screen, biochemical, AlphaScreen, single concentration, set 2; NSD2 peptide methylation, 120 min; inhibition, % at 12.5 µM; 310,000 tested, 0.54% active; AID 743445, 2014; in the data active means inhibition above about 50%
# MLL AF4-AF9 inh = inhibitors of AF4 peptide binding to AF9, primary screen, biochemical, AlphaScreen, biotin-AF4 peptide, FLAG-AF9, single point | Protein AF-9 (Homo sapiens), P42568 | inhibition, % at 10 µM | 350,000 tested, 0.47% active;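 active means every replicate reaching a set inhibition limit, whatever the replicate mean, cut at about 25% in these data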;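 further: 0% = plate neutral control median and 100% = total signal loss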
# miR-122 sensor = miR-122 Renilla sensor signal increase in Huh7, primary screen, miR-122 inhibitor project, cell-based, single point, plate reader. Huh7 miR-122 Renilla luciferase sensor, 48 h; neutral wells = 0, positive control = 100. activation (reporter increase), % at 12.5 µM. 340,000 tested, 0.3% active;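 active means mean replicate activation score at least 90 and every replicate individually at or above 90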;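 further: higher luciferase means less miR-122 activity so hits act as miR-122 inhibitors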
# CASP6 VEID inh = human caspase-6 inhibitors, primary screen, biochemical, VEID-R110 fluorescence, single point, set 2. P55212. purified caspase-6, Z-VEID-R110 cleavage fluorescence. inhibition, % at 12.5 µM. 350,000 tested, 0.53% active;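 active means mean inhibition across replicates at least about 35%, with every replicate also reaching that limit, limit read from the data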;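 further: 0% = median of neutral control wells and 100% = no fluorescence left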
# Target sequence (P55212 24-179 limits assumed): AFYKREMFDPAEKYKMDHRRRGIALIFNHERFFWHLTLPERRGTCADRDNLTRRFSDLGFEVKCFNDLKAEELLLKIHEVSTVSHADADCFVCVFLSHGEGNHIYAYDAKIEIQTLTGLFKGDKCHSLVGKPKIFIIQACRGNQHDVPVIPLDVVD
# Target sequence (P55212 194-293 limits assumed): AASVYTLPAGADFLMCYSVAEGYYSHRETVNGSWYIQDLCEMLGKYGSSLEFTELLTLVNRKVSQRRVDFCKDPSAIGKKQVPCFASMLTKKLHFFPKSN
# * = called active by the depositor; x = no result shown; [ ] = remark or other dose. Shown are actives, neighbours in structure and some others; about 1.5% of the full set was active somewhere.
SMILES,RAD52 anneal inh,NSD2 HMT inh,MLL AF4-AF9 inh,miR-122 sensor,CASP6 VEID inh
O=S(=O)(Nc1ccc(C(O)(C(F)(F)F)C(F)(F)F)cc1)c1ccc(-c2ccccc2)s1,x,17,x,x,x
C[C@H]1CN([C@@H](C)CO)C(=O)c2cccc(NC(=O)c3ccncc3)c2O[C@@H]1CN(C)Cc1ccc(Oc2ccccc2)cc1,-13,x,8,29[16.7 µM],0
C[C@H]1CN([C@@H](C)CO)S(=O)(=O)c2ccc(C#CC3CC3)cc2O[C@@H]1CN(C)Cc1ccc(F)cc1,-1,x,2,62[16.7 µM],-1
CCCC(=O)Nc1ccc2c(c1)C(=O)N(C)C[C@@H](OC)[C@@H](C)CN(Cc1ccccn1)[C@H](C)CO2,-7,x,0,x,-1
CO[C@H]1/C=C/O[C@@]2(C)Oc3c(C)c(O)c4c(O)c(c(C=NN5CCN(C)CC5)c(O)c4c3C2=O)NC(=O)/C(C)=C\C=C\[C@H](C)[C@H](O)[C@@H](C)[C@@H](O)[C@@H](C)[C@H](OC(C)=O)[C@@H]1C,-32,x,31*,1,9
CCn1c(SCC(=O)OCc2ccccc2)nnc1-c1ccco1,-19,-1,-10,-2,57*
Cc1cc2nc(-c3ccccc3)cc(=O)n2[nH]1,-5,-2,49*,0,-1
CC1CCN(CCCNC(=O)COc2cc(=O)n(C)c3ccccc23)CC1,-7,-2,x,-5,78*
C[C@@H]1CN([C@@H](C)CO)S(=O)(=O)c2ccc(C#Cc3cccc(F)c3)cc2O[C@H]1CN(C)C,51*,x,7,-6[16.7 µM],2
CCCNC(=O)C[C@@H]1CC[C@H]2[C@@H](COc3ccc(NC(=O)Cc4ccccc4)cc3C(=O)N2C)O1,2,x,0,4[16.7 µM],-1
O=S(=O)(c1ccccc1)N1CCCCN2[C@H](CO)[C@H](c3ccc(-c4cncnc4)cc3)[C@H]2C1,9,x,-4,11[16.7 µM],0
NCC[C@H]1CC[C@@H](NC(=O)CCN2CCCCC2)[C@H](CO)O1,6,x,59*,x,-2
O=C(C[C@H]1CC[C@@H](NC(=O)C2CCOCC2)[C@@H](CO)O1)NCc1ccncc1,-17,x,-2,x,0
Cc1ccc(S(=O)(=O)NC(C)CCc2ccccc2)cc1 (configuration not stated),x,-6,x,10,x
COc1cccc2c1C(=O)c1c(O)c3c(c(O)c1C2=O)C[C@@](O)(C(=O)CO)C[C@@H]3O[C@H]1C[C@H](N)[C@@H](O)[C@H](C)O1,x,x,x,-26,x
CC(C)c1ccc(S(=O)(=O)/N=C2\C=C(NS(=O)(=O)c3ccccc3)C(=O)c3ccccc32)cc1,-2,112*,-3,57,22
COc1ccc(NC(=O)N(C)C[C@H]2OCCCC[C@@H](C)Oc3ccc(NS(=O)(=O)c4cn(C)cn4)cc3C(=O)N([C@H](C)CO)C[C@@H]2C)cc1,-3,x,-5,0[16.7 µM],60*
O=C(Nc1cc(F)ccc1F)N[C@@H]1C=C[C@H](CC(=O)N2CCc3ccccc3C2)O[C@H]1CO,4,x,-1,4[16.7 µM],3
CO[C@H]1CN(C)C(=O)c2ccc(NC(=O)c3ccc(Oc4ccccc4)cc3)cc2OC[C@H](C)NC[C@@H]1C,51*,x,11,-7[16.7 µM],-1
CN(C)CCCN(C(=O)CCc1ccccc1)c1nc2ccc(Br)cc2s1,41,10,26*,-55,-3
O=C(NC[C@@H]1CC[C@@H]2[C@@H](CN2C(=O)C2CCOCC2)O1)c1cccnc1,-6,x,-3,x,-5
Cc1ccc(Cl)cc1NC(=O)CSc1sc2c(O)cc(=O)[nH]c2c1C#N,-45,3,3,8,44*
C(=N\N=C\c1ccccn1)/c1ccccn1,-14,-6,-4,x,-2
CCN(C(=O)COC(=O)/C=C/c1ccc(F)cc1)C1CCCCC1,-10,0,1,-7,2
CC1(C(=O)NNC(=O)c2ccc(=O)oc2)CC1Br (configuration not stated),-308,7,-1,69,42*
SMILES,RAD52 anneal inh,NSD2 HMT inh,MLL AF4-AF9 inh,miR-122 sensor,CASP6 VEID inh
C[C@@H]1CN([C@@H](C)CO)C(=O)Cc2cc(NC(=O)Nc3cccc4ccccc34)ccc2O[C@H]1CN(C)Cc1ccc(Oc2ccccc2)cc1,5,x,-1,-1[16.7 µM],-3
CC(/C=N/Nc1nc2ccccc2[nH]1)=C\c1ccccc1,-11,0,10,x,36*
CCCCC1(c2ccc(F)cc2)NC(=O)N(CC(=O)N2CCN(C(=O)c3ccco3)CC2)C1=O (configuration not stated),-17,-3,0,x,46*
COc1ccc(N2CCN(C3CCCN(S(=O)(=O)c4ccccc4)C3)CC2)cc1 (configuration not stated),-8,8,6,0,1
Cn1cc(C(CC(=O)O)C(=O)O)c2ccccc21 (configuration not stated),-6,17,0,-4,43*
Cc1ccc(NS(=O)(=O)c2cc(C(=O)NCc3ccncc3)ccc2C)cc1,-29,4,0,117*,2
C[C@@H]1O[C@@H](OC[C@H]2O[C@@H](Oc3c(-c4ccc(O)c(O)c4)oc4cc(O)cc(O)c4c3=O)[C@H](O)[C@@H](O)[C@@H]2O)[C@H](O)[C@H](O)[C@H]1O,-12,x,-2,10,3
CCCN(C)C[C@H]1OCCCC[C@@H](C)Oc2ccc(NC(=O)Nc3ccc(OC)cc3)cc2C(=O)N([C@@H](C)CO)C[C@H]1C,53*,x,12,0[16.7 µM],0
CC(C)C(=O)C1=Cc2cccc([N+](=O)[O-])c2OC1N1CCOCC1 (configuration not stated),-17,2,0,x,37*
Cc1ccc(Oc2ncccc2N)c2c1CCC2,-6,4,1,-2,4
COc1ccc(NC(=S)N(CCN2CCOCC2)Cc2cc3cc4c(cc3[nH]c2=O)OCCO4)cc1,-45,4,5,6,38*
Cc1[nH]c(=S)[nH]c(=O)c1Cc1c(O)ccc2ccccc12,-3,2,2,134*,3
Cc1ccc(C)c(NC(=O)CSc2sc3c(O)cc(=O)[nH]c3c2C#N)c1,-22,x,2,2,47*
Cc1ccc(S(=O)(=O)NN=C2C3CC4CC(C3)CC2C4)cc1,-11,0,-1,-5,7
O=S(=O)(Nc1ccc(Cl)cn1)c1ccc(Cl)cc1,-7,26,-5,x,0
COc1ccccc1-c1ccc(C2[C@H]3CNC[C@@H]2N3S(=O)(=O)c2ccccc2)cc1 (some centres not stated),36,x,-3,x,-2
COc1ccc2c3c(n(C)c2c1)[C@@H](CO)N(C(=O)Cc1ccccn1)CC31CN(CC2CCCC2)C1,34,x,8,x,-8
COc1ccc(-c2ccc3c(c2)[C@@H]2[C@@H](CCN2C(=O)C2CCCC2)[C@H](CO)N3C)cc1,24,x,35*,x,2
